Data published in PubChem BioAssay (NCATS).
“And” between values parts separate entries of the source, which are not always exact repeats. Equal values may be shown once. Inconclusive results are not listed. Where a call stands in place of a potency, no number is given. The source made the active and inactive calls. Unless noted, calls come from the whole dose curve; as a rule, active = well fitted curve in the direction sought with a large enough effect; inconclusive = small, poorly fitted or top-dose-only effect, or another doubt; inactive = no such curve, though single readings can be large; an effect the other way counts as inactive or inconclusive.

Legend:
[1] = Cell Viability - BJ (AID 421; calls by dose curve;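 note: potency is the fitted concentration of half-maximal effect; cells exposed to compound for 40 hours at 37 °C before readout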); conditions: BJ fibroblast viability, qHTS
Method in brief: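 Cytotoxicity as drop in intracellular ATP (CellTiter-Glo, 20 min RT) after 40 hr compound exposure of BJ fibroblasts at 37 °C. Titrations scaled between DMSO and 100 uM tamoxifen, Hill-fitted for AC50.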

[2] = Cell Viability - HepG2 (AID 433; calls by dose curve;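 note: potency is the fitted concentration of half-maximal effect; potency for ATP loss meaning cytotoxicity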); conditions: qHTS
Method in brief: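 HepG2 cells, 1500 per well, treated 40 hr at 37 °C in complete medium; viability from intracellular ATP by CellTiter-Glo luminescence. Normalized to DMSO and 100 uM tamoxifen; AC50 from Hill fit of qHTS concentration-response.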

[3] = Cell Viability - MRC5 (AID 434; calls by dose curve;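 note: potency is the fitted concentration of half-maximal effect; potency reflects cytotoxicity seen as loss of intracellular ATP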); conditions: MRC5 lung fibroblast viability, qHTS
Method in brief: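 qHTS cytotoxicity in human lung fibroblast MRC5 cells; 40 hr treatment, 37 °C; cellular ATP by luciferase luminescence; DMSO = 0%, 100 uM tamoxifen = 100% inhibition; Hill-fit AC50.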

[4] = target: Mitogen-activated protein kinase 10 (Mus musculus) (UniProt Q61831); assay: JNK3 AlphaScreen Assay (AID 530; active = well fitted curve in either direction with a large enough effect, not every such curve was filed as active;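 note: kinase came from lysate of stimulated human HepG2 cells; signal reports phosphorylation of biotinylated GST-cJun 1-79 at Ser73 with 10 µM ATP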); conditions: JNK3 lysate, c-Jun phosphorylation; series mostly up to 57.1 µM
Method in brief: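 Room-temperature AlphaScreen kinase assay; pre-activated HepG2 lysate as JNK3 source, biotin-GST-cJun(1-79) substrate, 10 uM ATP, compound 15 min preincubation.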

[5] = Cell Viability - Renal Proximal Tubule (AID 545); conditions: renal proximal tubule cells viability; at 91.7 µM (top of the series), primary cells of rat origin unless noted; note: nearly all actives have a fitted effect of over 40% in size
Method in brief: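 Rat renal proximal tubule primary cells, 1000/well, exposed to compounds for 40 hr at 37 °C in complete medium; cellular ATP read by CellTiter-Glo luminescence. AC50 from concentration-response fitted with standard Hill equation.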

[6] = Cell Viability - Mesenchymal (AID 546); conditions: mesenchymal cells viability, qHTS; series mostly up to 91.7 µM;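 note: cells exposed to compound for 40 hours before reading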
Method in brief: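 AC50 values reflect the drop in intracellular ATP in a human kidney mesenchymal line derived from normal glomeruli. Treatment lasts 40 hr at 37 °C in complete medium, and the signal comes from CellTiter-Glo luminescence.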

[7] = Cellular Toxicity (caspase-3) Jurkat (AID 655); conditions: Jurkat caspase-3 activation, luminescence, DMSO = 0%, tamoxifen = 100%; at 92.2 µM (top of the series);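 note: cells exposed to compound for 16 h at 37 °C before reading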
Method in brief: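 Jurkat cells (5000/well) in complete medium exposed 16 h at 37 C; caspase-3/7 activity read by Caspase-Glo luminescence after 20 min at room temperature. Normalized to DMSO and 100 uM tamoxifen; AC50 from Hill fits.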

[8] = Cellular Toxicity (caspase-3) HUV-EC-C (AID 656); conditions: HUV-EC-C cells, caspase-3 activation (apoptosis), vehicle = 0, 100 µM tamoxifen = 100%; series mostly up to 92.2 µM
Method in brief: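 HUV-EC-C cells (1000/well) in complete medium, compound-treated 16 h at 37 °C; caspase-3/7 activity read by Caspase-Glo 3/7 luminescence. Normalized to DMSO (basal) and 100 uM tamoxifen (100%); AC50 from Hill-equation concentration-response fits.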

[9] = Cellular Toxicity (caspase-3) SHSY5Y (AID 657); conditions: SH-SY5Y caspase-3 activation, DMSO zero, 10 µM staurosporine = 100%; series mostly up to 91.7 µM
Method in brief: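 SH-SY5Y human neuroblastoma cells, 1500/well, exposed to compound for 16 hours at 37 °C in complete medium. Caspase-3/7 activity read by Caspase-Glo luminescence after 1 hr at room temperature, normalized to DMSO and 10 uM staurosporine; AC50 from Hill fit.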

[10] = Cellular Toxicity (caspase-3) BJ (AID 658); conditions: BJ fibroblasts, luminescence, normalized: DMSO 0%, staurosporine 100%; series mostly up to 91.7 µM
Method in brief: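 Readout: Caspase-Glo 3/7 luminescence increase in BJ cells after 16 hr treatment at 37 °C. Staurosporine and tamoxifen served as positive controls; AC50 values came from Hill modelling of data normalized to DMSO and 10 uM staurosporine.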

[11] = Cellular Toxicity (caspase-3) MRC-5 (AID 659); conditions: MRC-5 cells, luminescence, normalized: DMSO 0%, 10 µM staurosporine 100%; series mostly up to 91.7 µM
Method in brief: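 Concentration-dependent caspase 3/7 activation is measured in human normal lung fibroblasts (MRC-5) following 16-hour treatment. AC50 values come from standard Hill-equation modeling of luminescence normalized to DMSO and 10 uM staurosporine.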

[12] = Cellular Toxicity (caspase-3) Mesangial (AID 660); conditions: mesangial cells, normalized: DMSO 0%, 100 µM tamoxifen 100%; series mostly up to 91.7 µM;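 note: cells exposed to compound for 16 h before the caspase read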
Method in brief: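 Human renal glomerular mesangial cells (1000/well) were treated with compounds for 16 h at 37 °C in complete medium, then caspase 3/7 activity was read by Caspase-Glo luminescence. Data were normalized to DMSO and 100 uM tamoxifen; AC50 from Hill fits.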

[13] = Cellular Toxicity (caspase-3) SK-N-SH (AID 661); conditions: SK-N-SH caspase-3 activation, qHTS, DMSO as zero, staurosporine as full; series mostly up to 91.7 µM
Method in brief: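 SK-N-SH human neuroblastoma cells (1500/well) were treated with compounds for 16 hr at 37 °C in complete medium; caspase 3/7 activity was read by Caspase-Glo luminescence. AC50 came from Hill fits of data normalized to DMSO and 10 uM staurosporine.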

[14] = Cellular Toxicity (caspase-3) H-4-II-E (AID 663); conditions: H-4-II-E rat hepatoma, scaled: DMSO 0%, 100 µM tamoxifen 100%; series mostly up to 92.2 µM;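 note: cells exposed to compound for 16 hr before readout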
Method in brief: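 Apoptosis induction is scored as increased luminescence from caspase 3/7 substrate cleavage in rat hepatoma H-4-II-E cells exposed to compound for 16 hr. Activity is scaled between DMSO and 100 uM tamoxifen.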

[15] = Cellular Toxicity (caspase-3) Renal Proximal Tubule (AID 667); conditions: renal proximal tubule cells; at 91.7 µM (top of the series), primary cells freshly taken from rat, solvent-only wells 0%, staurosporine 100% unless noted;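 note: cells exposed to compound for 16 hours at 37 °C before detection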
Method in brief: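 Freshly isolated primary rat kidney proximal tubule cells, 1000/well, treated 16 hr at 37 °C, then Caspase-Glo 3/7 luminescence after 1 hr. Normalized to DMSO and 10 uM staurosporine; AC50 from Hill fit.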

[16] = qHTS Assay for Identification of Small Molecule Inducers of Hypoxia Response (AID 2120; active = well fitted curve in the direction sought with a large enough effect in the signal ratio, with a control signal flat, not every such curve was filed as active; the % refers to the signal ratio); conditions: hypoxia response reporter cells, beta-lactamase ratio readout; series mostly up to 104 µM
Method in brief: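 HRE-beta-lactamase reporter in CellSensor HRE-bla ME-180 cells, 2500 cells/well in Opti-MEM with 0.5% dialyzed FBS; compounds tested as titration series, 17 h at 37 degrees C. CCF4 substrate 2.5 h at room temperature; AC50 from 460/530 nm ratio.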

[17] = qHTS assay for small molecule agonists of retinoid X receptor alpha signaling (AID 588544); conditions: HEK293T RXRa-UAS-bla, beta-lactamase reporter, 18 h; 530 nm emission
[18] = qHTS assay for small molecule agonists of the antioxidant response element (ARE) signaling pathway measured by Nrf2-dependant transcriptional activity - cell viability counter screen (AID 720653; active = well fitted curve in the direction sought with a large enough effect in the repeat runs; an effect the other way counts as inactive or inconclusive); conditions: ARE-bla HepG2 viability, CellTiter-Glo ATP luminescence, 16 h; stronger effect = lower value
Method in brief: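 Cytotoxicity counter screen: intracellular ATP quantified by CellTiter-Glo luminescence in the same ARE-bla HepG2 plates, after 16 h compound exposure and a 2 h beta-lactamase substrate step.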

[19] = qHTS assay for cell viability of HEK293 cells (AID 743288); conditions: ATP luminescence (CellTiter-Glo), 18 h; max response: stronger effect = lower value; note: nearly all actives have a fitted effect of over 50% in size
Method in brief: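 Parental HEK293 cells, 2,000 per well, preincubated at least 5 h at 37 C, then exposed to compounds in DMSO for 18 h at 37 C. Viability by CellTiter-Glo ATP luminescence after 30 min at room temperature.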

[20] = qHTS assay for cell viability of the p53RE-bla HCT-116 cell line (AID 743292); conditions: p53RE-bla HCT-116 viability, ATP luminescence, 16 h; series mostly up to 95 µM; note: nearly all actives have a fitted effect of over 55% in size
Method in brief: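 ATP-based luminescent viability (CellTiter-Glo, 30 min RT) after 16 h compound treatment at 37 C of p53RE-bla HCT-116 cells, seeded at 4,000 cells/well and rested 5 h before dosing.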

| SMILES | Potency [1] | Potency [2] | Potency [3] | outcome [4] | activity change, negative = cytotoxicity [5] | outcome [6] | caspase-3 activation [7] | outcome [8] | outcome [9] | outcome [10] | outcome [11] | outcome [12] | outcome [13] | outcome [14] | caspase-3 activation [15] | outcome [16] | max response [17] | max response [18] | max response [19] | Potency [20] |
| --- | --- | --- | --- | --- | --- | --- | --- | --- | --- | --- | --- | --- | --- | --- | --- | --- | --- | --- | --- | --- |
| O=[N+]([O-])c1ccc(Cl)c(Cl)c1 | > 92 µM (inactive) | > 92 µM (inactive) | > 92 µM (inactive) | inactive | -5.41% [at 91.7 µM] (inactive) | inactive | 0.916% (inactive) | inactive | inactive | inactive | inactive | inactive | inactive | inactive | 4.74% [at 91.7 µM] (inactive) | inactive | 1.86% | -14.5% (inactive) | 7.83% (inactive) | inactive |
| ClC(Cl)=C(Cl)Cl | > 92 µM (inactive) | > 92 µM (inactive) | > 92 µM (inactive) | inactive | -15.6% (inactive) and -5.24% (inactive) | inactive | -0.349% (inactive) and -0.592% (inactive) | inactive | inactive | inactive | inactive | inactive | inactive | inactive | 1.99% (inactive) and -8.12% (inactive) | inactive | 4.54% and -3.27% | 5.48% (inactive) and 2.15% (inactive) | 2.96% (inactive) and -9.63% (inactive) | inactive |
| CC(=O)[O-].CC(=O)[O-].O.O.O.[Pb+2] | > 92 µM (inactive) | > 92 µM (inactive) | > 92 µM (inactive) | inactive | -5.61% (inactive) and -0.959% (inactive) | inactive | 1.15% (inactive) and 0.852% (inactive) | inactive | inactive | inactive | inactive | inactive | inactive | inactive | -9.48% (inactive) and -1.66% (inactive) | inactive | -8.91% and -19.7% | -9.67% (inactive) and 5.41% (inactive) | -11.3% (inactive) and -5.22% (inactive) | inactive |
| CCCC(=O)Cl | > 92 µM (inactive) | > 92 µM (inactive) | > 92 µM (inactive) | inactive | 0.416% (inactive) | inactive | -0.695% (inactive) | inactive | inactive | inactive | inactive | inactive | inactive | inactive | 6.16% (inactive) | inactive | -4.61% | 18.2% (inactive) | 0.489% (inactive) | inactive |
| COc1ccc(N)cc1 | > 92 µM (inactive) | > 92 µM (inactive) | > 92 µM (inactive) | inactive | 0.402% (inactive) and -5.11% (inactive) | inactive | 2.07% (inactive) and 0.631% (inactive) | inactive | inactive | inactive | inactive | inactive | inactive | inactive | 4.4% (inactive) and -11% (inactive) | inactive | 14.8% and 16.7% | 6.52% (inactive) and -14.8% (inactive) | 2.27% (inactive) and -1.78% (inactive) | inactive |
| Nc1c(Cl)c(Cl)nc(C(=O)O)c1Cl | > 92 µM (inactive) | > 92 µM (inactive) | > 92 µM (inactive) | inactive | -10.2% (inactive) | inactive | 0.643% (inactive) | inactive | inactive | inactive | inactive | inactive | inactive | inactive | -0.472% (inactive) | inactive | 27.1% | 5.28% (inactive) and -6.28% (inactive) and -12.8% (inactive) | -0.605% (inactive) and -10.4% (inactive) and -8.99% (inactive) | inactive |
| CCOP(=S)(OCC)Oc1ccc([N+](=O)[O-])cc1 | > 92 µM (inactive) | > 92 µM (inactive) | > 92 µM (inactive) | inactive | -6.62% (inactive) and -2.54% (inactive) | inactive | -2.23% (inactive) and 0.755% (inactive) | inactive | inactive | inactive | inactive | inactive | inactive | inactive | 14.9% (inactive) and 4.17% (inactive) | inactive | -6.89% and 6.11% | -2.59% (inactive) and 6.4% (inactive) and 13.8% (inactive) | 0.0323% (inactive) and -20.7% (inactive) and -1.59% (inactive) | inactive |
| COc1ccc(C=O)cc1OC | > 92 µM (inactive) | > 92 µM (inactive) | > 92 µM (inactive) | inactive | -7.47% (inactive) | inactive | 1.2% (inactive) | inactive | inactive | inactive | inactive | inactive | inactive | inactive | -4.32% (inactive) | inactive | 17.8% and -5.1% | -2.79% (inactive) and -2.46% (inactive) | -6.04% (inactive) and -11.4% (inactive) | inactive |
